The list is not random: actives were taken first. Their share in the collection is about 2.4%.
SmPrx2 inh – Schistosoma Mansoni Peroxiredoxins (Prx2). Schistosoma mansoni peroxiredoxin 2 (Prx2). actives 0.07% (n = 65,000). AID 448, 2006. S. mansoni Prx2 activity coupled to TGR/GSH (TGR is thioredoxin glutathione reductase), NADPH fluorescence loss, qHTS. Potency, µM
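Prx2 inhibition was measured as reduced NADPH consumption when electrons flowed from NADPH through TGR and glutathione to Prx2 and H2O2. Plates were read kinetically over 8 min; enzyme reagents were held at 4 deg C during dispensing.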
AmpC inh no det – Promiscuous and Specific Inhibitors of AmpC Beta-Lactamase (assay without detergent); P00811; AmpC nitrocefin hydrolysis, absorbance 480 nm, no detergent; Potency, µM (titrated, usually from 28.7 µM), inactives show top-dose activity change, negative = inhibition; actives 1.8% (n = 71,000); AID 585, 2007; also: % of control where 0% means no effect
Target sequence (P00811 whole entry, looked up): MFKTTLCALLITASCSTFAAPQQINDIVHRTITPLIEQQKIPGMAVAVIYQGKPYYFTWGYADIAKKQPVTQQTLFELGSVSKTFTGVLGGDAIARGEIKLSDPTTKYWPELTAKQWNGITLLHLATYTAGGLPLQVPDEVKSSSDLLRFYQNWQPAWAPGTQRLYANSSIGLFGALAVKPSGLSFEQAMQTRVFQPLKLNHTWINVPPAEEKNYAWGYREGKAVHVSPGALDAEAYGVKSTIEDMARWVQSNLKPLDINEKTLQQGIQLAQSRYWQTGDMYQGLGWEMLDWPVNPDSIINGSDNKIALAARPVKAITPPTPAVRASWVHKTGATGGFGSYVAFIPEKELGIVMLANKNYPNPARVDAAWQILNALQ
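AmpC, 20 mM phosphate pH 7.0; 15 min cpd preinc, RT; start with nitrocefin (800 uM stock); A480 kinetic read, 20 s intervals, 4 min. No-enzyme wells = negative control.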
LT uptake inh – qHTS Assay for Anthrax Lethal Toxin Internalization | Cells, anthrax lethal toxin internalization, FRET ratio (460/530) | Potency, µM (series often up to 40 µM), without a hit: top-dose activity change, negative = inhibition, actives largely listed as inhibitors | actives 0.67% (n = 70,000); also: % is scaled to controls: 0 for no effect and ±100 for the full control effect; nearly all actives have a fitted effect of over 50% in size
AmpC det inh – Promiscuous and Specific Inhibitors of AmpC Beta-Lactamase (assay with detergent). purified AmpC, nitrocefin hydrolysis with detergent. P00811. AID 584, 2007. actives 0.09% (n = 71,000). Potency, µM (titrated, usually from 28.7 µM), without a hit: at the highest dose activity change, negative = inhibition; active = well fitted curve in the direction sought with a large enough effect; inconclusive = small, poorly fitted or top-dose-only effect; also: % is scaled to controls: 0 for no effect and ±100 for the full control effect
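E. coli AmpC (5.3 nM) in 20 mM phosphate pH 7.0 with 0.01% Triton X-100, preincubated 15 min RT with compound; nitrocefin (2 uL of 800 uM stock) hydrolysis followed by 480 nm absorbance every 20 s over 4 min.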
An asterisk follows results filed as active; u = inconclusive; x = no result shown; [ ] = dose if it differs, or a comment. Unless noted, calls follow the shape of the full dose curve. Potency is read from the fitted curve at half-maximal effect.

SMILES	SmPrx2 inh	AmpC inh no det	LT uptake inh	AmpC det inh
CCOC(=O)N1CCN(c2c(N3CCOCC3)c(=O)c2=O)CC1	>57	3.98µM*[single pt active]	-7.7%	5.9%
Cn1nc(-c2ccc(Cl)cc2)c2cc(C(=O)NCCCN3CCCC3)sc21	>57	3.98µM*[single pt active]	2µM*	13.3%
O=C(Nc1ccc(F)c(Cl)c1)c1ccc2c(=O)n3c(nc2c1)CCCCC3	>57	15.9%	-12.8%	2.0%
CN1CCN(C2=C(Cl)C(=O)N(c3ccc(Cl)c(Cl)c3)C2=O)CC1	x	-12.7%	7.94µM*	-2.3%
O=C(Nc1cccc(Br)c1)c1cc2ccccc2o1	x	-3.8%	5.01µM*	-2.7%
COc1ccc2nccc(SCC(=O)O)c2c1	>57	3.0%[5.75 µM]	-6.4%[8 µM]	-3.7%[5.75 µM]
COc1cc(OC)c(C2CC(=O)N3CN(c4ccccc4C)CSC3=C2C#N)cc1OC (stereo not drawn)	>57	13.7%	x	-10.9%
CCN1CCN(CC(O)COc2ccc(C(C)=O)cc2)CC1 (stereo not drawn)	>57	3.98µM*[single pt active]	-3.8%	14.3%
N#Cc1nc(-c2ccccc2F)oc1NC1CCCCC1	>57	3.98µM*[single pt active]	u	10.5%
N#Cc1ccccc1Cn1c(=O)n(-c2ccc(CC(=O)NCc3ccco3)cc2)c(=O)c2sccc21	>57	3.98µM*[single pt active]	u	9.7%
O[C@@H](c1cc(-c2ccccc2)nc2c1ccc1ccccc12)[C@@H]1CCCCN1	>57	11.5%[5.75 µM]	-9.9%[8 µM]	14.1%[5.75 µM]
Cc1ccc(-c2nnn(CC(=O)Nc3ccc(S(=O)(=O)N4CCC(C)CC4)cc3)n2)cc1	>57	12.6µM*	-24.8%	6.3%
CCNc1sc(C(=O)c2cccs2)c(N)c1-c1nc2ccccc2s1	>57	0.02µM*	u	8.6%
CCCN1C(=O)c2cc(C(=O)NCCc3cccc(C)c3)ccc2C1O (stereo not drawn)	>57	3.98µM*[single pt active]	u	17.0%
CCCc1cc(C(=O)Nc2sc(C)c(CC)c2C#N)no1	>57	3.98µM*[single pt active]	12.6µM*	12.8%
O=S(=O)(NCc1ccccn1)c1cccc2cccnc12	>57	11.0%	-2.3%	9.6%
COc1ccc2c(c1)CCc1c(C(=O)Nc3cc(C)n(Cc4ccc(Cl)cc4)n3)noc1-2	>57	7.94µM*	4.9%	-3.0%
Cc1nc2ccc(S(=O)(=O)NC(C(=O)NCc3ccco3)C(C)C)cc2s1 (stereo not drawn)	>57	3.98µM*[single pt active]	-9.0%	14.4%
COc1ccc(C2CC(=O)N3CN(Cc4ccco4)CSC3=C2C#N)cc1 (stereo not drawn)	>57	-3.5%	u	-2.8%
Cc1ccc(N[C@H](c2ccccc2)c2ccc3cccnc3c2O)cc1	>57	-14.8%[5.75 µM]	u	4.4%[5.75 µM]
C[C@H](N)C(=O)OC(C)(C)Cc1ccc(Cl)cc1	>57	4.7%	9.5%	2.2%
Cc1nc2cccc([N+](=O)[O-])c2n1CCCN(C)C	>57	-18.5%[5.75 µM]	-3.4%[8 µM]	-3.6%[5.75 µM]
CC(=O)Oc1ccc(C(c2ccc(OC(C)=O)cc2)c2ccccn2)cc1	>57	56.9%	0.159µM*	11.7%
CCNC(=O)[C@@H]1O[C@@H](n2cnc3c(NCc4ccccc4)ncnc32)[C@@H](O)[C@H]1O	>57	2.2%	u	-3.2%
Cc1onc(-c2c(F)cccc2Cl)c1C(=O)N[C@H]1C(=O)N2[C@H]1SC(C)(C)[C@H]2C(=O)O	>25.6	0.00158µM*	3.6%[3.58 µM]	0.002µM*
SMILES	SmPrx2 inh	AmpC inh no det	LT uptake inh	AmpC det inh
COc1ccc(S(=O)(=O)Cc2ccc(C(=O)N3CCCC3)o2)cc1	>57	3.16µM*[single pt active]	0.3%	8.6%
Cn1c(=O)oc2cc(S(=O)(=O)NC(Cc3ccccc3)C(=O)N3CCCCC3)ccc21 (stereo not drawn)	>57	3.98µM*[single pt active]	9.0%	11.0%
O=C(COC(=O)c1cc(-c2ccco2)nc2ccccc12)NCc1ccc2c(c1)OCO2	>57	12.6µM*	u	-11.8%
O=C(O)c1cc(=O)[nH]c(SCc2ccccc2)n1	>57	8.1%[5.75 µM]	-4.0%[8 µM]	-2.3%[5.75 µM]
CN1CC[C@@]2(CCN3CCc4c(oc5ccccc45)[C@@H]3C2)N(C)C1=O	>11.4	49.5%	9.2%	-0.3%
O=c1cnc2cncnc2n1Cc1ccccc1	>57	14.1%	u	-3.0%
COc1cccc(-c2ccc3ncnc(NCc4cccs4)c3c2)c1	>57	6.31µM*	12.6µM*	10µM*
CCOC(=O)C1CCCN(C(=O)c2ccc(CS(=O)(=O)c3ccc(C)cc3)o2)C1 (stereo not drawn)	>57	2.51µM*[single pt active]	-7.8%	10.8%
Cn1c(C(=O)NC2CC2)cc2c(=O)n(C)c3ccccc3c21	>57	3.98µM*[single pt active]	3.3%	8.8%
CN(Cc1ccco1)C(=O)C(Cc1ccccc1)NS(=O)(=O)c1ccc2c(c1)CCC(=O)N2 (stereo not drawn)	>57	3.98µM*[single pt active]	2.3%	16.8%
CCN(CCO)C[C@H]1CCC[C@H]2CCCC[C@@H]21	>57	-2.9%[5.75 µM]	u	-3.4%[5.75 µM]
O=C(Nc1ccc2c(c1)OCO2)c1cc2ncc(Br)cn2n1	>57	15.8µM*[single pt active]	3.3%	25.0%
CCOC(=O)N1CCN(S(=O)(=O)c2ccc3c(c2)oc(=O)n3C)CC1	>57	9.8%	x	-4.7%
NC[C@H]1O[C@H](n2cnc3c(N)ncnc32)C[C@@H]1O	>57	-2.3%[5.75 µM]	-4.8%[8 µM]	-3.0%[5.75 µM]
COc1cccc(-c2nccc(-n3ccnc3)n2)c1	>57	10µM*	u	12.6µM*
COc1ccc(-c2nc(CS(=O)CC(=O)NCc3cccnc3)c(C)o2)cc1 (stereo not drawn)	>57	3.16µM*[single pt active]	0.1%	8.9%
CS(=O)(=O)c1ccc(/C=N\NC(N)=S)cc1	>57	-0.8%[5.75 µM]	-0.4%[8 µM]	2.8%[5.75 µM]
COc1cc(OC)c(C2CC(=O)N3CN(c4ccccc4)CSC3=C2C#N)cc1OC (stereo not drawn)	>57	57.1%	u	0.8%
CN(CCC#N)C(=O)Cn1nc(Cc2ccncc2)c2ccccc2c1=O	>57	3.98µM*[single pt active]	-4.4%	11.2%
COc1ccc(S(=O)(=O)N2CCN(C)CC2)c2ccccc12	>57	3.98µM*[single pt active]	18.9%	11.3%
Cc1ccc(-c2noc(CN3CCC(C(N)=O)CC3)n2)cc1	>57	-3.6%	-15.2%	-2.2%
Cc1ccc(S(=O)(=O)NC(=O)OC23COCN2COC3)cc1	>57	-1.3%[5.75 µM]	u	-4.7%[5.75 µM]
CS(=O)(=O)N1CCc2cc(-c3csc(NC(=O)Cc4cccs4)n3)ccc21	>57	u	12.6µM*	1.1%
Cc1cc(C)cc(N(CC(=O)O)S(=O)(=O)c2cccnc2)c1	>57	4.0%	-2.0%	13.0%
